Source: PubChem BioAssay
HP1b binding inh – HP1-beta chromodomain-methylated histone interaction inhibition. P83916. Potency, µM (highest dose often 114 µM), without a hit: at the top dose activity change, negative = inhibition, actives largely listed as inhibitors. 390,000 compounds, 0.56% hits. AlphaScreen HP1-beta / biotin-H3K9me3 peptide binding; note: potency is the fitted concentration of half-maximal effect; nearly all actives have a fitted effect of over 70% in size
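AlphaScreen: HP1-beta (50 nM) preformed 30 min with biotin-H3(1-18)K9me3 peptide (50 nM) in PBS pH 7.4, 0.01% Tween-20. Compound added for 30 min at RT, then streptavidin donor/nickel chelate acceptor beads (10 ug/mL) for 30 min.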
BAZ2B block – blocks human BAZ2B | Q9UIF8 | AlphaScreen BAZ2B-H3K14Ac peptide displacement | Potency, µM (titrated, usually from 114 µM), for inactives: at the top dose activity change, negative = inhibition, usual class: inhibitors | 360,000 compounds, 4.4% hits | AID 504333; note: potency is the fitted concentration of half-maximal effect; % is set by controls: 0 for no effect and ±100 for the full control effect; nearly all actives have a fitted effect of over 60% in size
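Multi-concentration screen (max 110 uM) measuring displacement of acetylated histone H3 peptide from BAZ2B by AlphaScreen, using 50 nM protein, 50 nM peptide and 10 ug/mL streptavidin donor plus Ni-chelate acceptor beads.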
CtBP-E1A blk – blocks the CtBP interaction with E1A; activity change, % (concentration not given with the values); AlphaScreen GST-E1A/His-CtBP binding, 1536-well; active compounds read low; AID 651724; 340,000 compounds, 0.49% hits; in the data active = activity change below about -65%; inconclusive = mostly about -30% to -63%; note: % is set by controls: 0 for no effect and ±100 for the full control effect
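Homogeneous bead-based format: GST-tagged E1A captured on glutathione donor beads, His-tagged CtBP on nickel acceptor beads; compounds precede bead addition by 2 h at 37 °C.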
G9a block – G9a (human) methyltransferase inhibition | Q96KQ7 | G9a H3K9 monomethylation, AlphaScreen, 2 h | 350,000 compounds, 8.8% hits | Potency, µM (doses to about 102 µM), inactives show at the top dose activity, negative = inhibition, most hits filed as inhibitors; note: potency is the fitted concentration of half-maximal effect; % is set by controls: 0 for no effect and ±100 for the full control effect; nearly all actives have a fitted effect of over 75% in size
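Compounds were preincubated with 20 nM G9a for 15 min, after which biotinylated H3K9 peptide (500 nM) and SAM (20 uM) started a 2 h room-temperature reaction. Monomethylated product was quantified by antibody-based AlphaScreen chemiluminescence.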
Six1-Eya2 blk – inhibitors of human Six1/Eya2 interaction | Q15475+O00167 | AlphaScreen GST-Six1/His-Eya2 binding, biochemical; active compounds read low | activity change, % (test concentration not listed) | 360,000 compounds, 0.56% hits; in the data active = activity change below about -65%; inconclusive = mostly about -30% to -63%; note: % is set by controls: 0 for no effect and ±100 for the full control effect
Target sequence (O00167 whole entry, looked up): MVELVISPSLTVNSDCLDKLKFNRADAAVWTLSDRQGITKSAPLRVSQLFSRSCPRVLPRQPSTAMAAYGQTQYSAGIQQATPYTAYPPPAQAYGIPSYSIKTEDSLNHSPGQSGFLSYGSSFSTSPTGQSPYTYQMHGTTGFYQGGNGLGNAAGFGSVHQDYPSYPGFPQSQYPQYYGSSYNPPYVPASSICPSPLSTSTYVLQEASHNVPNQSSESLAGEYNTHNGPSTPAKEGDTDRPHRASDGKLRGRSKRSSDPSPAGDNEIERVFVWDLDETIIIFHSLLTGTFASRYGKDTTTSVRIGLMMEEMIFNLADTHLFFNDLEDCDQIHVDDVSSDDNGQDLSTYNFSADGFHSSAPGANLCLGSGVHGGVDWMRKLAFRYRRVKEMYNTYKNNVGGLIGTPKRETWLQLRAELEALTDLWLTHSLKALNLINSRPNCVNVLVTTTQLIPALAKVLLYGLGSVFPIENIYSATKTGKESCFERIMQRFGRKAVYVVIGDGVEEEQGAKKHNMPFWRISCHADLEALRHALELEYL
Target sequence (Q15475 whole entry, looked up): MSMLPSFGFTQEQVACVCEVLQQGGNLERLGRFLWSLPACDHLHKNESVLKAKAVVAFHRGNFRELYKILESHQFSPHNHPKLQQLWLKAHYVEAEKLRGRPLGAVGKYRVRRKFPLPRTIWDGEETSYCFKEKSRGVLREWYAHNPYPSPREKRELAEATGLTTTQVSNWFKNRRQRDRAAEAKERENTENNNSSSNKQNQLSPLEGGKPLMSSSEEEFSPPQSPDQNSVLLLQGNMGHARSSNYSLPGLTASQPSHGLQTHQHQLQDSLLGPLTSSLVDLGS
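Compounds are tested against tagged Six1 and Eya2 proteins bridged by glutathione donor and nickel acceptor beads; after a one-hour incubation at 37 °C without light, AlphaScreen emission is recorded.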
JMJD2A Tudor inh – blocks the human JMJD2A Tudor domain | O75164 | AlphaScreen JMJD2A-Tudor / H3K4me3 peptide binding | Potency, µM (top dose mostly 114 µM), without a hit: at the highest dose activity change, negative = inhibition, actives largely listed as inhibitors | 390,000 compounds, 4.4% hits | AID 504339; note: potency is the fitted concentration of half-maximal effect; % is set by controls: 0 for no effect and ±100 for the full control effect; nearly all actives have a fitted effect of over 50% in size
The depositor's hits bear a star; u = inconclusive; x = no result shown; ! = a repeat was not active; [ ] = remark or other dose. Only some compounds are listed: those with a hit (about 10% of all), similar ones and a draw of the others. Unless noted, calls come from the whole dose curve; as a rule, active = well fitted inhibition curve with a large enough effect; inconclusive = small, poorly fitted or top-dose-only effect; inactive = no such curve, though single readings can be large or run the other way.

SMILES	HP1b binding inh	BAZ2B block	CtBP-E1A blk	G9a block	Six1-Eya2 blk	JMJD2A Tudor inh
COc1ccc(CN2CCC(C(=O)N(C)CCc3ccc(OC)c(OC)c3)CC2)c(OC)c1	u	u	0	10µM*	6	7.9µM*
Oc1ccccc1C1=Nc2ncnn2C(c2ccc(F)cc2)C1 (stereo unspecified)	33%	56µM*	-2	25µM*	4	-20%
COc1ccc(/C=N/Nc2ncccc2[N+](=O)[O-])c(OC)c1	u	40µM*	x	28µM*	u	50µM*
Cc1nc2ccc3nc(NC(=O)c4ccc5c(c4)OCCO5)sc3c2s1	55%	-7%	16	13%	31	-31%
CC(=O)N(c1nnc(-c2ccc(C)cc2)s1)C1CCCC1	47%	-1%	-1	19%	-1	20%
CCC(C(=O)NC1CCCCC1)n1c(SCc2cccc(C)c2)nc2ccncc21 (stereo unspecified)	10%	0%	0	50µM*!	-1	-31%
COc1ccc(NC(=O)c2c(NCc3cccs3)sc3c2CCCCC3)cc1	-5%	40µM*	x	7.9µM*	x	50µM*
Cc1cccc(OCCC(=O)OCC(=O)Nc2c(C)nn(-c3ccccc3)c2C)c1	27%	-3%	9	35µM*	-3	-7%
COc1ccc(CCNc2ncnc3c2nnn3Cc2ccccc2)cc1OC	21%	3%	-22	-3%	-13	-15%
O=C(O)COc1ccc(/C=N/NC(=O)C2CCCN2S(=O)(=O)c2ccc(Cl)cc2)cc1 (stereo unspecified)	31%	3%	-9	45µM*	9	-6%
Cc1cc(C)cc(C(=O)NCC(=O)OCC(=O)N(C)c2ccccc2)c1	-2%	x	13	6%	0	50µM*
COCCNC(=O)c1cnn(-c2ccc(C)cc2C)c1C1CCN(C(=O)OC(C)(C)C)CC1	43%	6%[57.1 µM]	x	-3%[59 µM]	x	-15%
CC1(C)CC(=O)C2=C(C1)NC(Nc1nc3ccccc3o1)=NC2c1ccccc1 (stereo unspecified)	20%[57 µM]	x	x	x	x	-2%[57.1 µM]
O=C1CC(c2ccc(Cl)cc2)Sc2nc(-c3ccc(F)cc3)nn21 (stereo unspecified)	30%	0%	x	-6%[59 µM]	x	-2%
O=C(Nc1cccs1)OCCN1CCN(Cc2ccccc2)CCC1=O	35%	1%	3	45µM*	-1	-13%
CCCC(=O)NC(c1ccco1)c1cc([N+](=O)[O-])c2cccnc2c1O (stereo unspecified)	54%	7.9µM*	x	28µM*	-92*	-20%[11.4 µM]
CC(/C=C1\SC(=S)N(CCC(=O)Nc2nc(C)cs2)C1=O)=C\c1ccccc1	-16%	u	-2	u	-4	40µM*
C=CCn1cccc(C(=O)Nc2cc(OC)c(OC)c(OC)c2)c1=O	-11%	-10%	0	-5%	2	32µM*
CSc1nnc(C)c(/C=C/Nc2ccc(F)cc2)n1	30%	u	u	40%[59 µM]	u	-27%
NC(=O)c1ccc(NC(=O)CS(=O)(=O)c2cn(CC(=O)N3CCCC3)c3ccccc23)cc1	60%	-19%	2	25µM*	-4	-2%
COc1ccc(NC(C)=[N+](C)CCNS(=O)(=O)c2ccc(Cl)cc2)cc1Cl	35%	-17%	2	x	-2	0%
CCOC(=O)CSc1nnc2n(-c3ccccc3)c(=O)c3c4c(sc3n12)CC(C(C)(C)C)CC4 (stereo unspecified)	2%	u	x	-37%[59 µM]	x	-32%
CCCNC(=O)C1(C)CCCN(Cc2cc(-c3ccccc3)n(C)n2)C1 (stereo unspecified)	x	x	-2	x	3	x
O=C(CSc1nc2ncc(Cl)cc2[nH]1)c1ccc2c(c1)OCO2	22%	-21%	0	u	1	-17%
COc1ccc(CNc2ccncc2)c(OC)c1OC	52%	x	6	x	-3	-6%
SMILES	HP1b binding inh	BAZ2B block	CtBP-E1A blk	G9a block	Six1-Eya2 blk	JMJD2A Tudor inh
CCCCCC(O)C=CC1C(O)CC(O)C1CC=CCCCC(=O)O (stereo unspecified)	x	x	5	x	4	x
COC(=O)c1ccc(NC(=O)COc2coc(CN3CCc4ccccc43)cc2=O)cc1	25%	u	5	-5%	-1	-10%
CN(CCOc1ccccc1)C(=O)c1ccc(N2CCCC2)c([N+](=O)[O-])c1	u	u	-2	50µM*	-23	u
CC(=O)C1=C(NC(=O)c2ccc(C(F)(F)F)cc2)C[C@@H]2[C@H]1C2(C)C	26%	-17%	4	-8%[59 µM]	-2	-9%
COC(=O)C1CSc2[nH]c(=O)sc2C1c1ccc(O)c(OC)c1 (stereo unspecified)	2%	-32%	0	14µM*	-4	-20%
CCOC(=O)C1=C(C)NC(=O)C1CC(=O)Nc1ccccc1 (stereo unspecified)	x	-10%	x	3.5µM*	x	x
CC1=N/C(=C/c2ccco2)C(=O)O1	-1%	x	1	28µM*	-8	u
C=CCOc1ccc2ccccc2c1CNn1cn[nH]c1=S	31%	-9%	5	x	-5	u
CC(C)N(C1=N/C(=C\c2ccco2)C(=O)N1c1ccccc1)C(C)C	8%	-4%	4	u	16	-5%
COc1cc2c(cc1OC)CN(CC(=O)NC(=O)NCc1ccccc1)CC2	34%	-15%	0	56µM*	-6	-17%
COc1ccc(NC(=O)COc2cccc3c2CCN(Cc2cccnc2)C3=O)c(OC)c1	6%	-12%	-82*	41%	-75*	-25%
CCCCNC(=O)C1C(c2ccccc2)=Nc2ccccc2N1C(=O)c1ccc(C)cc1 (stereo unspecified)	x	x	2	x	-3	x
Cc1nnsc1C(=O)Oc1ccccc1Cl	68%	2%	x	u	x	16%
O=C(N/N=C/C(Br)=C/c1ccccc1)c1n[nH]c2c1CCC2	13%	8%	0	63%[12.7 µM]	-3	u
O=C(Nc1ccc(C(=O)N2CCCCC2)cc1)c1nsc2ccccc12	29%[57 µM]	3%	x	9%[59 µM]	x	-10%
CCOc1ccc(NC(=O)C(C)Sc2nnc3cc(C)c4ccccc4n23)cc1 (stereo unspecified)	49%	-8%	x	1%[59 µM]	x	-11%
CCN(CC)CCN1C(=O)C(=O)/C(=C(/O)c2ccc(OC)cc2)C1c1ccco1 (stereo unspecified)	30%	3%	-3	40µM*	-5	-16%
COc1cc(/C=C2\N=C(C)OC2=O)cc(OC)c1OC	8%	-4%	6	32µM*	4	-9%
Fc1cccc(CN2CCC(Cc3ccccc3)CC2)c1	u	79µM*	x	28µM*	-2	56µM*
